The whole screen tested about 1,300 compounds, of which about 980 (75%) were called active. Another 4% or so got no clear call; they are omitted. The list shows a part of the results. A number with no mark means an inactive call. Residues, ends and D or L forms follow the SMILES beside them. *: point of attachment. Cbz = O=C(OCc1ccccc1)*

Usually inhibition stands for the change of the read-out against control, counted positive when it falls.

This assay deals with Sulfhydryl oxidase 1 (Homo sapiens) (UniProt O00391). Kind of assay: inhibition of human sulfhydryl oxidase QSOX1 – biochemical, HyperBlu H2O2 luminescence, HTS, primary screen (AID 1347420). Also: values above 100% were filed as inconclusive. The conditions noted are these: recombinant QSOX1, HyperBlu H2O2 luminescence; at 12.5 µM; active compounds read high; active = any value above zero.
Sequence of Sulfhydryl oxidase 1 (Homo sapiens) (O00391 whole entry, looked up): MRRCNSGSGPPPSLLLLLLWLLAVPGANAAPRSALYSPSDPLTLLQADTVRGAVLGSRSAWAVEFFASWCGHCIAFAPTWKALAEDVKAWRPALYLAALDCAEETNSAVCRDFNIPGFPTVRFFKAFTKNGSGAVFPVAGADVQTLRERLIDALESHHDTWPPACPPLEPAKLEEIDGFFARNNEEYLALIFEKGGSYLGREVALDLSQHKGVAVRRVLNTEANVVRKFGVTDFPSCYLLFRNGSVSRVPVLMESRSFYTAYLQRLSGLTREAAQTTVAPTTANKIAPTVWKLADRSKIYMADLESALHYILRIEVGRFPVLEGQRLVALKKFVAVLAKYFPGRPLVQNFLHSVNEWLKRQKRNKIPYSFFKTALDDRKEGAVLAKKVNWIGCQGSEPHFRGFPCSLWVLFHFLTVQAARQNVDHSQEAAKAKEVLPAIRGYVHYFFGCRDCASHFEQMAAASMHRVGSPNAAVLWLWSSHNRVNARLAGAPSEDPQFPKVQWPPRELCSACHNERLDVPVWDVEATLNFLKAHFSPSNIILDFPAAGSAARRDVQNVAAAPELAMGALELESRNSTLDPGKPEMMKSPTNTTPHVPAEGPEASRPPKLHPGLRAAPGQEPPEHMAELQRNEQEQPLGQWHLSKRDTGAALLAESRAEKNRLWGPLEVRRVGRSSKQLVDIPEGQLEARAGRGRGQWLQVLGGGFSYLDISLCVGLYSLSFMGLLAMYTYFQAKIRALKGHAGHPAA
As for `CN1CCN(C2Cc3ccccc3Sc3ccc(Cl)cc32)CC1` (stereo not drawn), the inhibition was 1.9% (active).

On to `O=C(O)/C=C/c1cnc[nH]1`, for which the inhibition is 10.6% (active).

In the case of `CCCCCCCC/C=C\CCCCCCCC(=O)NCCO`, the inhibition was 0.4% (active).

Turning to `O=c1cc(N2CCOCC2)oc2c(-c3ccccc3)cccc12`, the inhibition is 4.6% (active).

For `CC(C(O)c1ccc(O)cc1)N1CCC(Cc2ccccc2)CC1` (stereo not drawn), the inhibition is 4% (active).

As to `O=C1NCC2(CCN(CCc3ccccc3)CC2)O1`, the inhibition is 10.5% (active).

Regarding `Nc1ncnc2nc(-c3ccc(N4CCOCC4)nc3)cc(-c3cccc(Br)c3)c12`, the inhibition was -3%.

Take `CC(C)NC[C@H](O)COc1ccc(CC(N)=O)cc1`: the inhibition is -4.6%.

For `COC(=O)C1=C(C)NC(C)=C([N+](=O)[O-])C1c1ccccc1C(F)(F)F` (stereo not drawn), the inhibition is 59.9% (active).

As to `Nc1nc(N)c2nc(-c3ccccc3)c(N)nc2n1`, the inhibition is -11.2%.

In the case of `CN(C)CCC(c1ccccc1)c1ccccn1` (stereo not drawn), the inhibition is 4.2% (active).

With `C[C@]12CC[C@@H]3c4ccc(O)cc4CC[C@H]3[C@@H]1CC[C@@H]2O`, the inhibition was 24.6% (active).

Turning to `O=C(CCCN1CCC(O)(c2ccc(Cl)cc2)CC1)c1ccc(F)cc1`, the inhibition is 4.3% (active).

`N#CC(C#N)=C(N)/C(C#N)=C/c1ccc(O)cc1`: the inhibition was 85.4% (active).

For the molecule `O=[N+]([O-])c1ccc(-c2nc(-c3ccc(F)cc3)c(-c3ccncc3)[nH]2)cc1`, the inhibition is 92.4% (active).

Consider `CC(=O)/C(C)=N/O`, for which the inhibition was -16.7%.

With `O=S(=O)(c1cccc2c(Cl)cccc12)N1CCCNCC1`, the inhibition is 7.1% (active).

Consider `CC(C)NCC(O)COc1ccc(COCCOC(C)C)cc1` (stereo not drawn), for which the inhibition was -12.7%.

For the molecule `NCCc1cnc[nH]1`, the inhibition was 10.9% (active).

As for `CC(=O)OCC(=O)[C@@]1(O)CC[C@H]2[C@@H]3CCC4=CC(=O)CC[C@]4(C)[C@H]3C(=O)C[C@@]21C`, the inhibition is 6.5% (active).

`CN(Cc1cnc2nc(N)nc(N)c2n1)c1ccc(C(=O)N[C@@H](CCC(=O)O)C(=O)O)cc1`: the inhibition is 3.6% (active).

On to `N[C@H]1CONC1=O`, for which the inhibition was 3.7% (active).

Consider `NC(=O)CC[C@H](N)C(=O)O`, for which the inhibition was 1.7% (active).

Regarding `C=CCN1CCc2c(cc(O)c(O)c2Cl)C(c2ccccc2)C1` (stereo not drawn), the inhibition is 84.4% (active).

With `COc1cccc(OC)c1OCCNCC1CSc2ccccc2O1` (stereo not drawn), the inhibition was -4.6%.

For `CC(C)NCC(O)COc1ccc(CCOCC2CC2)cc1` (stereo not drawn), the inhibition is 11.4% (active).

Turning to `OC[C@H]1O[C@@H](n2cnc3cncnc32)[C@H](O)[C@@H]1O`, the inhibition was 17% (active).

Regarding `CC(C)NNC(=O)c1ccncc1`, the inhibition is 0.1% (active).

Regarding `COCC(=O)O[C@]1(CCN(C)CCCc2nc3ccccc3[nH]2)CCc2cc(F)ccc2[C@@H]1C(C)C`, the inhibition was 2.9% (active).

Consider `O=C1N=C([O-])CN1/N=C/C1=C[C+]=C(c2ccc([N+](=O)[O-])cc2)O1`, for which the inhibition was 53% (active).

For `CC(C)C(=O)c1c(C(C)C)nn2ccccc12`, the inhibition is 12.7% (active).

Take `CC(N)(C(=O)O)c1ccc(C(=O)O)cc1` (stereo not drawn): the inhibition is 10.5% (active).

For `COc1ccccc1N1CCN(CCCNc2c(C)c(=O)n(C)c(=O)n2C)CC1`, the inhibition is 16.8% (active).

Turning to `O=C1NC(c2cccc([N+](=O)[O-])c2)=CCN1c1ccccc1O`, the inhibition is 24.8% (active).

`COC(=O)C1=C(C)NC(C)=C(C(=O)OC(C)(C)CN(C)CCC(c2ccccc2)c2ccccc2)C1c1cccc([N+](=O)[O-])c1` (stereo not drawn): the inhibition is 21.8% (active).

As to `c1ccc(-c2ccccn2)nc1`, the inhibition was 7.1% (active).

`N[C@@H]1CONC1=O`: the inhibition is -0.9%.

For the molecule `O=c1[nH]cc(F)c(=O)[nH]1`, the inhibition is 13.9% (active).

`Cc1ccc(/C(=C\CN2CCCC2)c2ccccn2)cc1`: the inhibition was -62.9%.

As for `O=C(O)c1cc(=O)cc(C(=O)O)[nH]1`, the inhibition is 10.2% (active).

With `Nc1nc2c(ncn2COCCO)c(=O)[nH]1`, the inhibition was 19.3% (active).

Turning to `COc1ccccc1CNCCCCCCNCCCCCCCCNCCCCCCCNc1ccccc1OC`, the inhibition was 0.8% (active).

For the molecule `Cc1nc2sccn2c(=O)c1CCN1CCC(=C(c2ccccc2)c2ccc(F)cc2)CC1`, the inhibition is 2.9% (active).

`Clc1cccc(Cl)c1NC1=NCCN1`: the inhibition was 7.2% (active).

As for `Cn1cc(C2=C(c3ccc(Cl)cc3Cl)C(=O)NC2=O)c2ccccc21`, the inhibition is 25.7% (active).

Regarding `CC1=C(C(=O)O)N2C(=O)[C@@H](NC(=O)C(N)c3ccccc3)[C@H]2SC1` (stereo partly drawn), the inhibition is 37.1% (active).

In the case of `CC(C)[C@H](NC(=O)OCc1ccccc1)C(=O)N[C@H](C=O)Cc1ccccc1` (Cbz-Val-Phe-aldehyde), the inhibition was -15.7%.

Regarding `CC[C@@H](CO)Nc1nc(NCc2ccccc2)c2ncn(C(C)C)c2n1`, the inhibition was 24.9% (active).

On to `CN(C)CCCN1c2ccccc2Sc2ccc(Cl)cc21`, for which the inhibition was 98.2% (active).

In the case of `CCN(CC)CCNC(=O)c1cc(S(C)(=O)=O)ccc1OC`, the inhibition was 0.6% (active).

For `O=C1Cc2c([nH]c3ccc(Br)cc23)-c2ccccc2N1`, the inhibition was 1.7% (active).

With `NC1(C(=O)O)CC1`, the inhibition was 0.9% (active).

`NCC(O)(CS(=O)(=O)O)c1ccc(Cl)cc1` (stereo not drawn): the inhibition was -0.3%.

Turning to `C#CCN(C)Cc1ccccc1`, the inhibition is -4.3%.

`Cc1cn([C@H]2C[C@@H](N=[N+]=[N-])[C@@H](CO)O2)c(=O)[nH]c1=O`: the inhibition is 18.1% (active).

`NC(=O)c1cnccn1`: the inhibition was 6.1% (active).

For `Oc1ccc(Cn2cc[nH]c2=S)cc1`, the inhibition is 22.2% (active).

Regarding `NCCCCCC(=O)O`, the inhibition is 40% (active).

For the molecule `C1CCC(N=C(NC23CC4CC(CC(C4)C2)C3)N2CCOCC2)CC1`, the inhibition was 8.2% (active).

On to `CN1CCCC1CCOC(C)(c1ccccc1)c1ccc(Cl)cc1` (stereo not drawn), for which the inhibition was 7.6% (active).

Take `N=C(N)SCCc1ccc(CCSC(=N)N)cc1`: the inhibition is 9% (active).

Regarding `CS(=O)(=O)Nc1ccc([N+](=O)[O-])cc1Oc1ccccc1`, the inhibition was 97.4% (active).

Take `CN(C)CCOC(C)(c1ccccc1)c1ccccn1` (stereo not drawn): the inhibition was 6.5% (active).

Take `C[C@](N)(Cc1ccc(O)c(O)c1)C(=O)O`: the inhibition was 36.6% (active).

With `N[C@H](C(=O)O)[C@H](O)C(=O)O`, the inhibition is -0.9%.

On to `Oc1cc2c(cc1O)C(c1ccccc1)CNCC2` (stereo not drawn), for which the inhibition is 57.5% (active).

On to `C[C@H]1O[C@@H](n2cc(F)c(=O)[nH]c2=O)[C@H](O)[C@@H]1O`, for which the inhibition was 20% (active).

On to `NC(=O)c1cn(Cc2c(F)cccc2F)nn1`, for which the inhibition is -7.2%.

Regarding `COc1cc(Cc2cnc(N)nc2N)cc(OC)c1OC`, the inhibition is -13.7%.

With `CCCCCN(C)CCC(O)(P(=O)(O)O)P(=O)(O)O`, the inhibition was -4.8%.

`CN1CCN(C2=Nc3ccccc3Oc3ccc(Cl)cc32)CC1`: the inhibition was -12.8%.

Regarding `Cn1c(=O)c2c(ncn2C)n(C)c1=O`, the inhibition is -2%.

Consider `COc1ccc(CN(CCN(C)C)c2ccccn2)cc1`, for which the inhibition is 36.6% (active).

Consider `CCCN1C[C@H](CSC)C[C@@H]2c3cccc4[nH]cc(c34)C[C@H]21`, for which the inhibition is 31% (active).

In the case of `O=C(O)CCCC[C@@H]1CCSS1`, the inhibition is 0.1% (active).

With `Nc1ccc2c3c(cccc13)C(=O)NC2=O`, the inhibition is 13.7% (active).

As to `O=c1ccc2c(OCCCCc3ccccc3)c3ccoc3cc2o1`, the inhibition is 18.3% (active).

Consider `COc1cc([C@@H]2c3cc4c(cc3[C@H](O)C3COC(=O)[C@@H]32)OCO4)cc(OC)c1OC` (stereo partly drawn), for which the inhibition was 10.7% (active).

`O=C(O)c1cccnc1Nc1cccc(C(F)(F)F)c1`: the inhibition was 3.2% (active).

For `NCCCCCCCCCCN`, the inhibition was 12.8% (active).

For the molecule `Cc1ccccc1C(OCCN(C)C)c1ccccc1` (stereo not drawn), the inhibition is 2.5% (active).

As for `COC(=O)C(N)Cc1ccc(Cl)cc1` (stereo not drawn), the inhibition was -8.3%.

For `Cc1cn([C@H]2C=C[C@@H](CO)O2)c(=O)[nH]c1=O`, the inhibition was 21.2% (active).

For `O=C(O)C1=CCNCC1`, the inhibition is 0.2% (active).

Consider `CC(C)NCC(O)COc1ccc(CC(N)=O)cc1` (stereo not drawn), for which the inhibition was 7.4% (active).

In the case of `CCN(c1nc(N)c(C(=O)N=C(N)N)nc1Cl)C(C)C`, the inhibition is 22.6% (active).

For `CC(N)C(=O)OC(C)(C)Cc1ccc(Cl)cc1` (stereo not drawn), the inhibition was 5.6% (active).

For the molecule `CN(C)C(=O)n1nnnc1Cc1ccc(-c2ccccc2)cc1`, the inhibition is 2.4% (active).

`CC1(C)C(=O)N(CCN2CCC(C(=O)c3ccc(F)cc3)CC2)c2ccccc21`: the inhibition is 7.2% (active).

In the case of `CN1C2CCC1CC(OC(=O)C(CO)c1ccccc1)C2` (stereo not drawn), the inhibition was 0.4% (active).

Regarding `O=C(O)c1cc(=O)c2c(Cl)cc(Cl)cc2[nH]1`, the inhibition was 23.5% (active).

Consider `CN(C)CCC=C1c2ccccc2C=Cc2ccccc21`, for which the inhibition was -6.8%.

For `COc1ccccc1N1CCN(CCCNc2cc(=O)n(C)c(=O)n2C)CC1`, the inhibition was 22% (active).

As to `CCC1C(=O)OCC1Cc1cncn1C` (stereo not drawn), the inhibition is -0.2%.

In the case of `COCCCC/C(=N\OCCN)c1ccc(C(F)(F)F)cc1`, the inhibition was 9.6% (active).

With `O=[N+]([O-])c1ccc(CSc2ncnc3c2ncn3[C@@H]2O[C@H](CO)[C@H](O)C2O)cc1` (stereo partly drawn), the inhibition was 33.9% (active).

Turning to `NC(=O)OCC(COC(N)=O)c1ccccc1`, the inhibition was 6.4% (active).

On to `C[C@@]1(C2CCCC2)Cc2cc(OCC(=O)O)c(Cl)c(Cl)c2C1=O`, for which the inhibition is 18.3% (active).

`CCCc1c(OCCCOc2ccc(OCC(=O)O)cc2)ccc(C(C)=O)c1O`: the inhibition is 17.6% (active).

Regarding `Cc1[nH]c(=O)c(C#N)cc1-c1ccc2nccn2c1`, the inhibition is 1% (active).

In the case of `CN1C2CCC1CC(OC(c1ccccc1)c1ccccc1)C2` (stereo not drawn), the inhibition is 7.5% (active).

As for `c1cnc2c(c1)ccc1cccnc12`, the inhibition is 9.8% (active).

`FC(F)(F)c1ccccc1-n1ccnc1`: the inhibition is -11.4%.

Take `NS(=O)(=O)C#Cc1ccccc1`: the inhibition is 7% (active).

Take `CCc1ccc(/C=C2/SC(=S)NC2=O)cc1`: the inhibition was 69.4% (active).

As for `Cc1oncc1C(=O)Nc1ccc(C(F)(F)F)cc1`, the inhibition is -3.1%.

`CC(C)NCC(O)c1cc(O)cc(O)c1` (stereo not drawn): the inhibition was 8.3% (active).

For `NCCCC(N)(C(=O)O)C(F)F` (stereo not drawn), the inhibition is 4.1% (active).

The values are drawn from PubChem BioAssay AID1347420 (Sanford-Burnham Center for Chemical Genomics, 2020).
